This is one part of the list. How many sequences the whole screen found active is unknown.
B1: FS-2988 (peptide)
chain: CARLKKSQFLAGNASASA
B2: HC1171 (peptide)
chain: CAVDGIMHTRAGNASASA
B3: FS-1739 (peptide)
chain: CARLHRFWEGAGNASASA
B4: HC2563 (peptide)
chain: CASTPCSAHAAGNASASA
B5: FS-1510 (peptide)
chain: CAALSRTARAAGNASASA
B6: FS-973 (peptide)
chain: CAALSRVRRAAGNASASA
B7: FS-1287 (peptide)
chain: CASTARLARAAGNASASA
B8: HC232 (peptide)
chain: CAPLGGAARAAGNASASA
B9: HC1331 (peptide)
chain: CASTALAELAAGNASASA
B10: FS-59 (peptide)
chain: CALTQRTARAAGNASASA
B11: HC254 (peptide)
chain: CAVPASAYQVAGNASASA
B12: HC2185 (peptide)
chain: CAEVLTSTWVAGNASASA
B13: FS-662 (peptide)
chain: CAHIARALRNAGNASASA
B14: HC2581 (peptide)
chain: CASTPCSAHNAGNASASA
B15: HC865 (peptide)
chain: CAALGINAVAAGNASASA
B16: FS-198 (peptide)
chain: CASTARIRRNAGNASASA
B17: FS-115 (peptide)
chain: CAALGRKARAAGNASASA
B18: FS-294 (peptide)
chain: CASHSRVRRAAGNASASA
B19: HC1013 (peptide)
chain: CAFDEMEECSAGNASASA
B20: FS-439 (peptide)
chain: CAHIFRKRRPAGNASASA
B21: FS-2420 (peptide)
chain: CARHLRSLEPAGNASASA
B22: FS-2956 (peptide)
chain: CARIVRSLMPAGNASASA
B23: FS-711 (peptide)
chain: CARQERNKRFAGNASASA
B24: FS-1730 (peptide)
chain: CARKNRSHIPAGNASASA
B25: FS-1955 (peptide)
chain: CARHLRSKVTAGNASASA
B26: FS-1511 (peptide)
chain: CAAQAREKRFAGNASASA
B27: FS-2004 (peptide)
chain: CAREHRSGEPAGNASASA
B28: HC2412 (peptide)
chain: CAEVPCHRPEAGNASASA
B29: HC2344 (peptide)
chain: CAEVICHRPSAGNASASA
B30: HC1825 (peptide)
chain: CALTPCSGSWAGNASASA
B31: FS-956 (peptide)
chain: CARQNRWKRQAGNASASA
B32: FS-1715 (peptide)
chain: CARHLREVGDAGNASASA
B33: FS-1714 (peptide)
chain: CARHKRGRGDAGNASASA
B34: FS-1916 (peptide)
chain: CARQNRSVRLAGNASASA
B35: FS-3040 (peptide)
chain: CARQNRGFRAAGNASASA
B36: HC1206 (peptide)
chain: CAVEIRQVGDAGNASASA
B37: FS-493 (peptide)
chain: CARQNREKRFAGNASASA
B38: HC1222 (peptide)
chain: CATELDGVRLAGNASASA
B39: HC829 (peptide)
chain: CAETAGARLVAGNASASA
B40: HC568 (peptide)
chain: CAAASCGGVVAGNASASA
B41: HC2081 (peptide)
chain: CAVVCCSMNYAGNASASA
B42: HC381 (peptide)
chain: CALFYHHKFNAGNASASA
B43: FS-706 (peptide)
chain: CARHLREKRFAGNASASA
B44: FS-2940 (peptide)
chain: CARHLRNVYAAGNASASA
B45: FS-2939 (peptide)
chain: CARHLRANMTAGNASASA

Biological target: furin, P09958
Test: furin cleavage Z-score vs untreated control; higher = more cleavage, active = 3.5 or more, inactive = 1 or less, 8 variable residues between constant flanks
Procedure, shortened: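 The cleavage Z-score is the log read count relative to furin-free reactions, lowess-adjusted and scaled by median absolute deviation. Counts came from sequencing DNA released from bead-bound 8-mer peptide–cDNA fusions after digestion with purified furin for 7.5, 15 or 30 min.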
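Note: purified furin at 1:10 enzyme:substrate in 50 mM HEPES pH 7.5.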

Chain of furin, P09958 (P09958 whole entry): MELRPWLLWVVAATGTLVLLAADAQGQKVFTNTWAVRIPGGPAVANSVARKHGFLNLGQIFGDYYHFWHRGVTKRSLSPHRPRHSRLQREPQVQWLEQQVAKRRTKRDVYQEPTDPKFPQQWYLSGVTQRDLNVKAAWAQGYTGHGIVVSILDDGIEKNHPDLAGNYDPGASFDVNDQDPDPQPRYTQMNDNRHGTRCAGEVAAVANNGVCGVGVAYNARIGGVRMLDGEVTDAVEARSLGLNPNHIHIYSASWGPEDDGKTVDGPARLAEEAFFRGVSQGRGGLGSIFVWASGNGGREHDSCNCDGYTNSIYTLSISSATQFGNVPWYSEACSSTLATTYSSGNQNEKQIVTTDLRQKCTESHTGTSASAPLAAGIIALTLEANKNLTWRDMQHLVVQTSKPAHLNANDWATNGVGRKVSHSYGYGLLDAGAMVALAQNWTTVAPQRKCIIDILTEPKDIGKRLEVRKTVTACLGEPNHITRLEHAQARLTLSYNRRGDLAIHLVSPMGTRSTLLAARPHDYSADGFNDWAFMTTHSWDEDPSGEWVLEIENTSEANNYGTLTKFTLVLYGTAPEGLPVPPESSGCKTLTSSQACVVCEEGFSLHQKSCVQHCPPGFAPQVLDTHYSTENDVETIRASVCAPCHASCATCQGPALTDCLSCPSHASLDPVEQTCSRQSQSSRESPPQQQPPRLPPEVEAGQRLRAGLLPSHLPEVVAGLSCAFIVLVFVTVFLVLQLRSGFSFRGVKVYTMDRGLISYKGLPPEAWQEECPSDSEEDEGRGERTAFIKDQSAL

| Sequence | furin cleavage Z-score (7.5 min) | furin cleavage Z-score (15 min) | furin cleavage Z-score (30 min) |
| --- | --- | --- | --- |
| B1 | -1.1 (inactive) | -0.681 (inactive) | -1.54 (inactive) |
| B2 | 1.01 | -0.806 (inactive) | 1.2 |
| B3 | 1.61 | -1.73 (inactive) | 0.551 (inactive) |
| B4 | 1.54 | 0.374 (inactive) | -0.524 (inactive) |
| B5 | 8.19 (active) | 7.7 (active) | 6.47 (active) |
| B6 | 8.87 (active) | 9.48 (active) | 6.93 (active) |
| B7 | 5.91 (active) | 8.42 (active) | 8.27 (active) |
| B8 | -0.625 (inactive) | -0.427 (inactive) | -0.526 (inactive) |
| B9 | -1.46 (inactive) | -0.668 (inactive) | 0.259 (inactive) |
| B10 | 6.17 (active) | 5.48 (active) | 5.53 (active) |
| B11 | 0.602 (inactive) | -1.58 (inactive) | -0.419 (inactive) |
| B12 | 0.631 (inactive) | -0.524 (inactive) | 0.492 (inactive) |
| B13 | 0.331 (inactive) | 1.47 | 0.623 (inactive) |
| B14 | -0.0473 (inactive) | 1.28 | -0.895 (inactive) |
| B15 | 0.253 (inactive) | 0.918 (inactive) | -1.14 (inactive) |
| B16 | 11.3 (active) | 11.2 (active) | 10.4 (active) |
| B17 | 6.64 (active) | 6.76 (active) | 5.64 (active) |
| B18 | 11.4 (active) | 9.7 (active) | 7.37 (active) |
| B19 | 0.602 (inactive) | 0.715 (inactive) | 0.322 (inactive) |
| B20 | -0.371 (inactive) | -0.427 (inactive) | -0.596 (inactive) |
| B21 | 5.02 (active) | 6.47 (active) | 5.66 (active) |
| B22 | 6.15 (active) | 8.67 (active) | 10.9 (active) |
| B23 | 8.02 (active) | 9.31 (active) | 10.8 (active) |

| Sequence | furin cleavage Z-score (7.5 min) | furin cleavage Z-score (15 min) | furin cleavage Z-score (30 min) |
| --- | --- | --- | --- |
| B24 | 0.266 (inactive) | -0.138 (inactive) | -0.417 (inactive) |
| B25 | -0.109 (inactive) | -0.365 (inactive) | 0.464 (inactive) |
| B26 | 6.88 (active) | 8.08 (active) | 8.04 (active) |
| B27 | -1.1 (inactive) | -0.712 (inactive) | -1.7 (inactive) |
| B28 | 1.1 | 0.551 (inactive) | -0.217 (inactive) |
| B29 | -0.36 (inactive) | -0.916 (inactive) | 1.17 |
| B30 | -0.28 (inactive) | -0.817 (inactive) | -0.734 (inactive) |
| B31 | 13.6 (active) | 16.1 (active) | 9.49 (active) |
| B32 | 2.58 | 3.76 (active) | 3.94 (active) |
| B33 | 0.301 (inactive) | 2.2 | 1.5 |
| B34 | 2.12 | 3.53 (active) | 4 (active) |
| B35 | -0.161 (inactive) | 0.266 (inactive) | 0.111 (inactive) |
| B36 | -0.56 (inactive) | -1.09 (inactive) | -1.86 (inactive) |
| B37 | 8.07 (active) | 9.73 (active) | 9.9 (active) |
| B38 | -1.97 (inactive) | -0.317 (inactive) | -1.04 (inactive) |
| B39 | 1.45 | 1.12 | -1.04 (inactive) |
| B40 | -0.496 (inactive) | -0.825 (inactive) | 0.0661 (inactive) |
| B41 | -0.198 (inactive) | -1.19 (inactive) | -1.03 (inactive) |
| B42 | -0.625 (inactive) | -2.1 (inactive) | -0.731 (inactive) |
| B43 | 6.75 (active) | 9.12 (active) | 10.1 (active) |
| B44 | 0.638 (inactive) | -0.594 (inactive) | 1.3 |
| B45 | -0.54 (inactive) | -1.02 (inactive) | -1.63 (inactive) |
